From ChEMBL document CHEMBL4513216, “Probing the Open Global Health Chemical Diversity Library for Multistage-Active Starting Points for Next-Generation Antimalarials” (ACS Infect Dis, 2020) come the findings set out here.

About 8,600 (12%) of roughly 69,000 compounds showed an effect of 50% or more. Only a selection was taken, and strong results are over-represented in it overall.

For the assay, the system named is Plasmodium berghei. The assay can be described thus: Screen against P. berghei liver stage (PbLuc), transformed with Luciferase, at 10uM. Conditions: tested at 10 uM. The assay is classed as functional, HepG2.
In the case of `COc1ccc(CC(=O)N2CC[C@@H](OC)[C@@H]2Cc2cccnc2)cc1`, the INHIBITION stood at 38.5%.
Turning to `CC1=C(C#N)C(=O)NC(=O)/C1=C\c1c(C)[nH]n(-c2ccc(C)cc2)c1=O`, the INHIBITION is on record as 47.1%.
For the compound `CNc1cccc(C2CCCN(C(=O)c3ccn(C)n3)C2)n1` (centres undefined), the INHIBITION is recorded as 26.3%.
Take `Cc1cc(C(=O)N2CCS(=O)(=O)CC2)c(C)o1`: the INHIBITION was -9.21%.
As for `CCOc1nn(CC)cc1-c1nnc(SCc2cccnc2)n1CC`, the INHIBITION was 9%.
Regarding `COCC(C)(C)NC(=O)CC(c1ccccc1)C(F)(F)F` (centres undefined), the INHIBITION turned out to be 29.4%.
For the compound `CNC(=O)c1ccc(C(=O)N2CCCC(n3nc(C)cc3C)C2)cn1` (centres undefined), the INHIBITION is -11.9%.
Regarding `Cc1nonc1NC(=O)C1SCCc2ccccc21` (centres undefined), the INHIBITION worked out at -92.8%.
For `CCn1ncc2c1C(COC)CN(Cc1cccnc1)C2` (centres undefined), the INHIBITION is given as -67.6%.
In the case of `CCC(NC(=O)NCc1cccc(N(C)C)n1)c1nccs1` (centres undefined) it was 67.4%; in that of `CC(C)(N)C(=O)N1CCC(c2nccnc2Oc2ccccc2F)CC1`, 63.4%.
On to `O=C(Cc1ccc(F)cc1)N1CCn2c(Cn3cncn3)cnc2C1`, for which the INHIBITION is reported as 57.9%.
`Cc1ccc(NC(=O)N(C)Cc2cnn(C)c2)cc1OCC(F)F`: the INHIBITION was 52.7%.
As to `c1cncc(-c2ccc3c(c2)C2(CC3)CCN(c3nncs3)CC2)c1`, the INHIBITION is listed as 76.8%.
For `CCOCCCNC(=O)CN(c1ccc(C)c(C)c1)S(C)(=O)=O`, the INHIBITION worked out at 18.4%.
With `COCCN(Cc1sccc1C)C(=O)COc1cccnc1`, the INHIBITION turned out to be -32.6%.
In the case of `O=C(c1ccc2nncn2c1)N1CCCC(n2ccnc2)C1` (centres undefined) it was 16.9%; in that of `CC(NC(=O)c1cccs1)C(=O)Nc1cccnc1N1CCCCC1` (centres undefined), -36.3%; in that of `CCCc1nc(C)c(C(=O)NCCN2CCOCC2)s1`, -65.3%.
In the case of `Cc1ccc(NC(=O)c2cccc(OCc3nnnn3C)c2)nc1`, the INHIBITION is listed as -1.57%.
In the case of `Cc1ccc(C(=O)N(CC(=O)O)CC(C)C)cc1F`, the INHIBITION is listed as 39.7%.
For the compound `CC(C)c1cc(NC2CCN(C(=O)N3CCCC3)CC2)ncn1`, the INHIBITION is on record as 74.7%.
Under `NC(=O)C(Cc1ccccc1)NS(=O)(=O)Cc1ccccc1Cl` (centres undefined) stands 9.75%.
Turning to `CCC(C(=O)NC1(CN2CCOCC2)CCCC1)n1cccn1` (centres undefined), the INHIBITION is reported as 30.9%.
In the case of `Cc1ccc(CN2CCC3(CCC3NC(=O)c3ccn(C)c3)CC2)s1` (centres undefined), the INHIBITION is -6.39%.
For the compound `CCCS(=O)(=O)N1CCOC2(COCCN(C(C)=O)C2)C1` (centres undefined), the INHIBITION was 60%.
For the compound `CCCC(=O)NCc1cccc(C(=O)OC)c1`, the INHIBITION is 51.4%.
As for `Cc1cnc(CCN(C)C(=O)c2cccc(C)c2O)s1`, the INHIBITION turned out to be 58.8%.
With `O=c1[nH]c2c(c(=O)n1C1CCCCC1)CCC2Nc1ccccc1Cl` (centres undefined), the INHIBITION is given as 80.5%.
As to `O=C(CCCN1CCCCC1)N[C@H](C(=O)O)c1cccc(F)c1F`, the INHIBITION was 34.5%.
For the compound `CN(Cc1ccccc1)c1ncccc1CNC1CCC1`, the INHIBITION was 22.5%.
As to `Cc1ccc2c(c1)C(=O)NCC1(CCN(C(=O)c3cnccn3)CC1)O2`, the INHIBITION is given as -32.2%.
With `O=C(CC1CCCO1)N1CCCN(c2cccnn2)CC1` (centres undefined), the INHIBITION is given as 7.12%.
For `Cc1cnn(-c2ccc(C(=O)N3CCCC(n4ccnc4C)C3)cc2)c1` (centres undefined), the INHIBITION amounted to 0.411%.
As for `Cc1noc(C(C)C)c1C(=O)NCCN1CCCCCC1=O`, the INHIBITION is reported as 11.6%.
As to `COc1cccc(CN2CC(O)CN(C(=O)C3CC3)CC2=O)c1OC` (centres undefined), the INHIBITION amounted to -1.23%.
For the compound `COc1ccc(OC)c(NC(=O)c2c(C)cn(C)c2CC(=O)O)c1`, the INHIBITION was 29%.
For the compound `Cc1csc(NC(=O)c2cnc(C3CCCN3)cn2)n1` (centres undefined), the INHIBITION turned out to be 80.9%.
Take `NCc1ccc(Oc2cccc(Cl)c2Cl)nc1`: the INHIBITION was 28.7%.
In the case of `CC(C)CC(C)NC1CCN(c2cccc(-c3cscn3)c2)CC1` (centres undefined) it was 34.1%; in that of `FC(F)(F)c1ccc(-c2cc(NC3CCNCC3)nc3[nH]ccc23)nc1`, 18.5%.
Consider `CCN1CCN(C(=O)c2[nH]c3ccccc3c2Cl)[C@H]2CS(=O)(=O)C[C@H]21`, for which the INHIBITION is listed as -9.87%.
In the case of `Cc1nc(CN2CC[C@@H]3O[C@@H](C(=O)N4CCOCC4)C[C@@H]32)cs1`, the INHIBITION was 30.9%.
Regarding `CCc1nc(C2CCCN(C(=O)CN(C)S(C)(=O)=O)C2)no1` (centres undefined), the INHIBITION was found to be 51.3%.
On to `CS(=O)(=O)N1CCC(C(=O)NC(Cc2ccsc2)c2cccnc2)CC1` (centres undefined), for which the INHIBITION is 47.1%.
In the case of `N#Cc1cn(C2CC2)c(=O)n(CC(O)c2ccc(Cl)cc2)c1=O` (centres undefined), the INHIBITION is 9.1%.
Under `Cn1cc(CN2CCC(F)(F)C3(CCN(c4cccnc4)C3)C2)cn1` (centres undefined) stands 15.4%; under `CCNC(=O)NCc1nn(CCN2CCCC2)c(=O)c2ccccc12`, 47.7%.
Consider `CCOc1ncccc1NC(=O)NCC(O)c1ccc(OC)cc1` (centres undefined), for which the INHIBITION was 44.1%.
On to `Cc1nc(CN2CCCN(Cc3nccn3C(C)C)CC2)no1`, for which the INHIBITION is 29.7%.
Turning to `CC(NC1(CNC(=O)CC2CCCC2)CCOCC1)c1ccccc1` (centres undefined), the INHIBITION is on record as 82.1%.
For the compound `CCN(C(=O)c1ccc(-n2ncc(C#N)c2N)cc1)C1CCCC1`, the INHIBITION was 25.1%.
Take `CCCn1c(C)c(CC(=O)NC(C)CO)c2c1CC(C)(C)CC2=O` (centres undefined): the INHIBITION is 18.6%.
Consider `N#Cc1cccc(N2CCC(CO)(CCc3ccccc3)CC2)n1`, for which the INHIBITION is 51.7%.
In the case of `CC(C)(Cn1cnc(-c2ccccc2)c1-c1ccco1)N1CCOCC1`, the INHIBITION is 51.7%.
`CCCOc1ccc(C(=O)Oc2cc(=O)n3cccc(C)c3n2)cc1`: the INHIBITION amounted to 0.207%.
`O=C(NCCn1ccnc1)N1CCCC1c1ccc2c(c1)OCCO2` (centres undefined): the INHIBITION was determined as -1.25%.
Take `COCCN1CCCC1c1cccc2c1OCCO2` (centres undefined): the INHIBITION stood at 59.4%.
In the case of `Cc1cc(CC(C)NC(=O)Cc2cc(F)ccc2C)[nH]n1` (centres undefined), the INHIBITION came to 73%.
Take `COc1ccc(Cl)cc1C(=O)N1CCCC(c2cc(C)[nH]n2)C1` (centres undefined): the INHIBITION is given as -2.53%.
Under `CN(Cc1ccsc1)C(=O)CN1CCc2c(ncn2C)C1` stands -1.15%; under `COCCC(=O)NCCc1nc(N(C)C)ncc1-c1ccncc1`, 2.5%.
Under `CC1COCCN1C(=O)c1ccc(=O)n(CCOc2ccccc2)n1` (centres undefined) stands 4.41%.
On to `Cc1noc(CCNC(=O)NCC(=O)NCc2ccccc2)n1`, for which the INHIBITION came to -176%.
In the case of `COCCN1CCC2(CC1)CC(NC(=O)C1CC1)c1ccccc1O2` (centres undefined), the INHIBITION was found to be 16.1%.
Under `NC(=O)C1(c2cnccn2)CCCN1Cc1ccc(F)c(F)c1` (centres undefined) stands 20.8%; under `N#Cc1cccc(CN2CC3(CCCCN3c3cccnc3)CC2=O)c1` (centres undefined), 57.1%; under `CN1CC(C(=O)NCc2ccc(Br)cc2F)CC1=O` (centres undefined), -18.5%.
Turning to `Cc1c(COc2ccccc2)cccc1NC(=O)N1CC[C@H](O)C1`, the INHIBITION turned out to be 26.9%.
As to `NC1CCC(Nc2nccc(CCC(F)(F)F)n2)CC1` (centres undefined), the INHIBITION turned out to be 75.6%.
As to `Cc1ccc(=O)n(Cc2csc(N(C)C3CC3)n2)n1`, the INHIBITION is given as -40.6%.
Take `Cn1ncc2c1CCCC2NCc1cccnc1` (centres undefined): the INHIBITION is 3.3%.
Consider `O=C1CC(C2CCCCC2)c2c(n(C3CCCC3)[nH]c2=O)N1` (centres undefined), for which the INHIBITION was determined as 43.4%.
`O=C1C(NS(=O)(=O)c2ccc(F)cc2F)CCN1Cc1ccccc1` (centres undefined): the INHIBITION is recorded as 2.97%.
In the case of `Cc1cnc(C(=O)N2CCN3C[C@H](OCc4cccnc4)C[C@H]3C2)cn1` it was 52%.
Regarding `CC(NC(=O)CCn1c(=O)oc2ccccc21)c1ccccn1` (centres undefined), the INHIBITION turned out to be 8.65%.
Regarding `COc1cc(C)sc1C(=O)N1CCCCC1c1ccccn1` (centres undefined), the INHIBITION is on record as 47.7%.
Regarding `Cn1ccc(C(=O)N2CCN(c3ccccn3)CC2)cc1=O`, the INHIBITION is 36.1%.
Consider `COCC1CC2(CCN(Cc3ccco3)CC2)CN1C(C)C` (centres undefined), for which the INHIBITION came out at 14.6%.
Under `CC(=O)N(Cc1ncc(C(C)C)o1)C1CCN(Cc2cc(C)on2)C1` (centres undefined) stands 2.7%; under `CCN1CCCC12CCN(Cc1cccnc1OC)CC2`, 42.3%; under `COc1c(CNC2CCC(O)CC2)c(C(C)C)nn1C` (centres undefined), -18.8%.
`CN(C)CCNC(=O)Cn1cnc2cc(NC(=O)C3CC3)ccc21`: the INHIBITION was determined as 4.48%.
As for `COCC(=O)N(C)Cc1nc(N2CCCC2)ncc1-c1ccncc1`, the INHIBITION is given as 52%.
With `CC(=O)c1cccc(OCCCC(=O)N(C)CC(N)=O)c1`, the INHIBITION stood at -25.1%.
For the compound `Cc1nc2c(c(=O)[nH]1)CCN(C(=O)c1cccc3nccnc13)C2`, the INHIBITION is on record as 46%.
Turning to `OCc1csc(N2CCCC(COc3cccc(F)c3)C2)n1` (centres undefined), the INHIBITION was 39.9%.
For the compound `CN1CC2(CNCCN(C(=O)Nc3ccccc3)C2)CC1=O` (centres undefined), the INHIBITION worked out at -36.8%.
As for `CS(=O)(=O)N1CCC2(CC1)CC(NCc1ccco1)c1ccccc12` (centres undefined), the INHIBITION was found to be 66.6%.
Regarding `CCN(CC1CCOC1)C(=O)c1ccc(N(C)C)cc1F` (centres undefined), the INHIBITION is given as 13.8%.
As to `O=C(NCCNC(=O)C1CCCCC1)NCCn1cccc1`, the INHIBITION is given as 18.6%.
Consider `CCS(=O)(=O)N1CCC2(CN(c3ccsc3)C(=O)CN2C)C1` (centres undefined), for which the INHIBITION was found to be 1.9%.
As for `COc1ccc2c(ccn2CCC(=O)Nc2nc[nH]n2)c1`, the INHIBITION was determined as 29.9%.
Turning to `O=C(c1ccncn1)N1CCC[C@]2(C[C@@H](OCc3ccccn3)CO2)C1`, the INHIBITION was 43.9%.
With `CC(=O)NCC(=O)N1CCN(CCN(C)C)c2ncccc2C1`, the INHIBITION stood at 6.79%.
With `CN(Cc1ccccc1)C(=O)CSc1ccc2c(c1)OCCO2`, the INHIBITION worked out at 73.1%.
Take `Cc1ccc(C(=O)Nc2ccc(N(C)C)nc2)n1C`: the INHIBITION is on record as -130%.
As for `Cc1nc(N2CCCC2)ncc1C(=O)Nc1ccc(Br)cc1`, the INHIBITION came to -10.2%.
With `Cn1cc(CN2CCn3cnc(COCC4CC4)c3C2)cn1`, the INHIBITION turned out to be 5.63%.
Regarding `CC(=O)N1CCCC2(CCN(Cc3ccc(Cl)c(C(F)(F)F)c3)C2)C1` (centres undefined), the INHIBITION was -18.5%.
Turning to `Cc1noc(C(C)N2CCC(c3nc4ccccc4[nH]3)CC2)n1` (centres undefined), the INHIBITION stood at 35.4%.
`CCc1cc(C(F)(F)F)c2c(C3CCCN(C(=O)COC)C3)noc2n1` (centres undefined): the INHIBITION was found to be -8.12%.
Regarding `CCC(OC)C(=O)NCC1CCN(c2cnn(C)c(=O)c2)CC1` (centres undefined), the INHIBITION is reported as -0.275%.
In the case of `CC1CCN(C(=O)CSCc2nc(C3CC3)no2)CC1`, the INHIBITION was -42.2%.
